# The list is not random: actives were taken first. Their share in the collection is about 18%.
# TGFb inhibitor: blocks TGF-b signaling; Potency, µM (highest dose often 46.1 µM), for inactives: top-dose activity, negative = inhibition, usual class: inhibitors; AID 588855; hit rate 1.2% among 410,000; HepG2 CAGA-GFP TGF-b/SMAD3 reporter, GFP fluorescence, 18 h; TGF-beta stimulated, 500 pg/mL final; also: potency is read from the fitted curve at half-maximal effect; % is scaled to controls: 0 for no effect and ±100 for the full control effect; nearly all actives have a fitted effect of over 65% in size
#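 Smad-responsive CAGA-GFP expression was quantified in HEPG2 cells exposed to compounds and 500 pg/mL final TGF-beta for 18 h at 37 degrees C; unstimulated wells defined full inhibition.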
# DT40 TDP1 CPT: DT40-hTDP1 cell growth loss with CPT. chicken DT40 Tdp1-/-;hTDP1 cells + 20 nM CPT, ATP luminescence, 48 h. Potency, µM (doses to about 46.2 µM), inactives show at the highest dose activity change, negative = growth inhibition, most hits filed as inhibitors. hit rate 12% among 420,000; also: potency is read from the fitted curve at half-maximal effect; % is scaled to controls: 0 for no effect and ±100 for the full control effect; nearly all actives have a fitted effect of over 55% in size
#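 Chicken DT40 Tdp1-/- cells stably complemented with human TDP1 were seeded at 400 cells/well in medium containing 20 nM camptothecin, exposed to pin-transferred compounds, and grown at 37 °C for at least 48 hr. Viability was read as ATP luminescence.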
# IL-1B inflam inh: inflammasome signaling inhibition, IL-1 beta readout. AID 743279. activity change, % at 57.5 µM. hit rate 4.7% among 360,000. THP-1 LPS/ATP IL-1B secretion, AlphaLISA, 16 h; active compounds read low; in the data active = activity change below about -50%; inconclusive = mostly about -30% to -49%; also: % is scaled to controls: 0 for no effect and ±100 for the full control effect
#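 THP-1 cells pretreated 1 hr with compounds (up to 57.5 uM final), then stimulated with LPS (250 ng/mL final) plus ATP (1.25 mM final); secreted IL-1B measured by AlphaLISA after 16 hr, decreased signal indicating inhibition.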
# HepG2 tox: counter-screen for TGF-b inhibitors: cytotoxicity in HepG2 cells; Potency, µM (titrated, usually from 46.1 µM), for the others: at the top dose activity change, negative = cytotoxicity, most hits filed as cytotoxic; HepG2 CAGA-GFP viability, ATP luminescence, 18 h; AID 588856; hit rate 0.76% among 410,000; also: potency is read from the fitted curve at half-maximal effect
#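 CellTiter-Glo luminescence gave cytotoxicity after 18 hours at 37 degrees C. The cells were HepG2 CAGA-GFP in 1% FBS DMEM, stimulated with 500 pg/mL TGF-beta after compound addition. %Activity was normalised to no-cell wells (complete cell-killing) and DMSO (no toxicity), and curves were fitted and classified.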
# TDP1 inh: inhibitors of human tyrosyl-DNA phosphodiesterase TDP1; AID 485290; hit rate 0.28% among 350,000; Q9NUW8; Potency, µM (highest dose often 130 µM), without a hit: at the top dose activity change, negative = inhibition, usual class: inhibitors; recombinant TDP1, AlphaScreen DNA substrate cleavage; also: potency is read from the fitted curve at half-maximal effect; % is scaled to controls: 0 for no effect and ±100 for the full control effect; nearly all actives have a fitted effect of over 40% in size
# Target sequence (Q9NUW8 whole entry, looked up): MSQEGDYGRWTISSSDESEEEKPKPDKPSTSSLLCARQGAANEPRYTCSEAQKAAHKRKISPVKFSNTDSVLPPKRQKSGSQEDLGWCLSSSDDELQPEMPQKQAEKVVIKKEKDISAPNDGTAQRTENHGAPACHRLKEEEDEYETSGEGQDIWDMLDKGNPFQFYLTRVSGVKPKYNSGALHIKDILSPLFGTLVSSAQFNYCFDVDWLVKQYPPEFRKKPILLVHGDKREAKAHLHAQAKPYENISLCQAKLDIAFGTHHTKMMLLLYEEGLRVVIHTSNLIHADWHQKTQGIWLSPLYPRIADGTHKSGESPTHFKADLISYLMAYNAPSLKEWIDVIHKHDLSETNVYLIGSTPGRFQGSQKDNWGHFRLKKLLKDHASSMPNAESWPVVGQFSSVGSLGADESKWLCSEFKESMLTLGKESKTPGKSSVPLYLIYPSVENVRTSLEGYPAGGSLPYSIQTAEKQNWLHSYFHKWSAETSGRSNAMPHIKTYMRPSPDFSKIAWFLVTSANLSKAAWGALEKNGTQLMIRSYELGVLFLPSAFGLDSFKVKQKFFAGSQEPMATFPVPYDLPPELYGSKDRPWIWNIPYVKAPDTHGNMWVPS
#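 Tdp1 1 nM final; 15 min RT w/ cpd; substrate 15 nM, 5 min; beads 10 ug/ml, 10 min; AlphaScreen read. Neg ctrl: no enzyme.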
# DT40 TDP1 no CPT: qHTS for Inhibitors of human tyrosyl-DNA phosphodiesterase 1 (TDP1): qHTS in cells in absence of CPT | DT40 Tdp1-/- hTDP1 cells, no CPT, ATP luminescence, 48 h | Potency, µM (series often up to 46.2 µM), for the others: at the highest dose activity change, negative = growth inhibition, usual class: inhibitors | hit rate 15% among 420,000 | AID 686978, 2013; also: potency is read from the fitted curve at half-maximal effect; % is scaled to controls: 0 for no effect and ±100 for the full control effect; nearly all actives have a fitted effect of over 55% in size
#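 Chicken DT40 Tdp1-/- cells stably complemented with human TDP1 were seeded at 400 cells/well with DMSO in place of 20 nM camptothecin. After compound pinning, cells grew at least 48 hr at 37 °C; viability read by CellTiter-Glo luminescence.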
# Active calls of the source: *; ? = inconclusive; . = no result given; [ ] = dose if it differs, or a comment. Unless noted, calls follow the shape of the dose curve; as a rule, active = well fitted curve in the direction sought with a large enough effect; inconclusive = small, poorly fitted or top-dose-only effect, or another doubt; inactive = no such curve, though single readings can be large; an effect the other way counts as inactive or inconclusive.
SMILES,TGFb inhibitor,DT40 TDP1 CPT,IL-1B inflam inh,HepG2 tox,TDP1 inh,DT40 TDP1 no CPT
CCOc1ncccc1C(=O)Nc1ccc(C)cn1,3.5%,?,16.8,-2.1%,3.0%,-14.4%
COC(=O)N1CCC2(CCCN(Cc3ccc(C#N)cc3)C2)CC1,.,-9.3%,.,.,.,?
Cc1noc(C)c1CSCC(=O)N(CC(C)C)c1c(N)n(Cc2ccccc2)c(=O)[nH]c1=O,?,6.8%,16.9,0.3%,.,-4.3%
CN(C)CCOC1(Cc2ccc(F)cc2)CCC(C(C)(C)C)CC1 (configuration not stated),?,?,-104.4*,-110.0%,.,18.4µM*
Cc1nnn(C23C[C@@H]4C[C@@H](CC(C(=O)N5CCN(c6ccccc6)CC5)(C4)C2)C3)n1,-1.0%,18.4µM*,-5.9,2.4%,1.4%,13µM*
COc1cccc(Cn2cnc(-c3ccccc3OC)c2-c2ccco2)c1,.,18.4µM*,0.0,.,.,18.4µM*
CC(=O)c1ccc(OCCCC(=O)Nc2cccc(S(=O)(=O)N3CCCCC3)c2)cc1,-24.1%,?,-7.1,-8.1%,0.6%,?
Cn1cc(-c2cc3n(n2)CCC(=O)N3CCCC(=O)NCc2ccc(Cl)cc2)c2ccccc21,?,?,.,-76.4%,0.6%,?
CN(Cc1ccc(OCC(O)CN(C)Cc2ccccc2)cc1)Cc1nccn1C (configuration not stated),-2.0%,?,-11.4,-0.6%,.,?
CC(C)N1CCN(Cc2ccc(-c3ccccc3)cc2)CC1CCO (configuration not stated),-0.3%,2.4%,-14.9,-19.6%,3.7%,?
O=C(Cc1ccccc1F)NCC(c1ccco1)N1CCCCC1 (configuration not stated),-28.6%,13.5%,8.1,3.9%,0.0%,-23.7%
Cc1ccc(-c2cn3c(n2)sc2cc(C(=O)NCCCN4CCCCC4)ccc23)cc1,-88.0%,1.3µM*,.,10µM*,-2.6%,1.3µM*
Cc1ccc(NC(=O)CN(C)S(=O)(=O)c2ccc3nc(C)sc3c2)c(C)c1,.,-5.8%,.,-6.3%,2.5%,-16.8%
Cc1ccc(-c2nn3c(-c4ccccc4)nnc3c3ccccc23)cc1,-13.4%,7.6%,.,-4.5%,0.0%,-18.2%
CSc1ccc(C(=O)C2CCCN(C(=O)c3cc(C)n(C)n3)C2)cc1 (configuration not stated),-12.6%,?,15.5,-21.4%,4.5%,?
CCN(C(=O)COC(=O)C1=COCCO1)c1ccccc1,18.0%,5.5%,-21.1,-0.6%,3.0%,6.51µM*
Cc1cccc(OCC(=O)N(Cc2ccc(N(C)C)cc2)Cc2ccco2)c1C,.,?,.,-39.7%,14.7%,7.31µM*
COc1cc(NC(=O)Nc2nc(C(N)Cc3ccc(C(F)(F)F)cc3)cs2)cc(OC)c1OC (configuration not stated),11.2µM*,11.6µM*,-29.8,-106.5%,.,11.6µM*
CCN1C(=O)c2ccccc2S(=O)c2ccc(C(=O)NCc3ccc(OC)cc3)cc21 (configuration not stated),-5.9%,?,29.3,-16.0%,0.7%,?
Cc1cc(/C=N/n2cnnc2)c(C)n1-c1ccc(OCc2ccc(Cl)cc2)cc1,?,4.61µM*,-81.6*,-24.2%,15.1%,3.26µM*
Cc1nc(C(F)(F)F)ccc1C(=O)N1CCC1(C)C(=O)Nc1ccc2c(c1)OCO2 (configuration not stated),3.2%,-27.2%,-18.5,-21.3%,.,?
COC(=O)c1ccc(NS(=O)(=O)c2ccc3c(c2)n(C)c(=O)c(=O)n3C)cc1,?,8.1%,.,-4.8%,0.0%,-7.1%
CN=C1S/C(=C\c2ccc(N3CCOCC3)cc2C)C(=O)N1C,-5.2%,?,18.9,-1.4%,5.7%,?
O=C(NCCCCc1ccccc1)c1cccc([N+](=O)[O-])c1,-18.5%,18.4µM*,-5.4,-23.2%,4.8%,16.4µM*
O=C(Nc1ccc(CN2CCOCC2)cc1)c1ccc(-c2ccc(Br)cc2)o1,?,16.4µM*,-79.2*,10µM*,11.4%,18.4µM*
SMILES,TGFb inhibitor,DT40 TDP1 CPT,IL-1B inflam inh,HepG2 tox,TDP1 inh,DT40 TDP1 no CPT
COc1cccc(N2CCN(Cc3nnc(-c4ccc5c(c4)OCO5)o3)CC2)c1,-16.6%,0.6%,.,-23.4%,-2.5%,-26.8%
Cc1oc(-c2ccccc2F)nc1CSCC(=O)NC1CC1,10.2%,?,0.0,-2.3%,2.2%,-23.5%
COC(=O)c1ccc(C(=O)Nc2ccc(F)cc2)cc1,13.3%,10.3µM*,10.7,-0.4%,-3.4%,8.2µM*
Cc1nc(C)c(/C(O)=C/c2nc3ccccc3oc2=O)s1,?,8.2µM*,-0.2,-60.4%,-8.2%,10.3µM*
CCCn1c(N)[n+](CC(=O)c2ccco2)c2ccccc21,7.3%,-2.2%,-58.6*,-13.0%,3.1%,-12.7%
CCOC(=O)c1c(C)[nH]c(C)c1S(=O)(=O)N(C)CC(=O)Nc1ccc(OC)cc1,-17.8%,-34.4%,.,-15.4%,2.6%,-14.6%
Cc1ccccc1NC(=O)C1CCN(c2cc(-c3ccccc3)nc3ncnn23)CC1,-15.2%,14.6µM*,?,-13.5%,-2.7%,20.6µM*
COc1ccc(NC(=O)CC(C)c2ccccc2)cc1S(=O)(=O)N1CCOCC1 (configuration not stated),-9.1%,?,16.2,-21.0%,1.6%,?
COC(=O)c1c(SCC(=O)Nc2cc(C)cc(C)c2)[nH]c2ccccc2c1=O,12.6µM*,23.1µM*,.,10µM*,6.4%,?
COc1cccc(OC)c1OCCNC[C@@H]1COc2ccccc2O1,.,26.6µM*,.,.,4.8%,26.6µM*
COc1ccc(-n2ncc3c(SCC(=O)N4CCN(c5ccccc5OC)CC4)ncnc32)cc1,0.9%,?,39.5,-15.0%,0.7%,20.6µM*
O=C(Nc1ccccc1)c1nn(-c2ccccc2)c(=O)cc1C(F)(F)F,-19.3%,?,14.5,4.9%,-5.9%,-26.1%
O=C(CSc1ccccc1)Nc1nnc(C2CC2)s1,-0.2%,-19.6%,21.2,4.5%,-7.8%,9.9%
CCc1c(C)c2ccc3c(c2oc1=O)CN(Cc1ccccc1)CO3,3.6%,.,.,-11.5%,2.8%,.
CC(C)Cn1c(CN2CCN(c3ccccc3F)CC2)nc2c1c(=O)[nH]c(=O)n2C,5.5%,-29.4%,-7.5,-2.6%,5.2%,?

# High-throughput results deposited in PubChem BioAssay by National Center for Advancing Translational Sciences (NCATS).
